Bioassay records (PubChem)
Pf growth 96h – inhibits malaria parasite growth, 96 h; P. falciparum luciferase reporter growth, 96 h; Potency, µM (doses to about 28.7 µM), inactives show top-dose activity change, negative = inhibition, hits mostly inhibitors; actives 6.9% (n = 320,000); further: on the % scale 0 is the no-effect control and ±100 the full control effect
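Readout is luminescence from an integrated firefly luciferase in P. falciparum. Red cells, 2% hematocrit and 0.05% parasitemia final, were cultured with compound through two parasite generations (96 hours) at 37 C, 5% CO2.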
Sm TGR block – inhibitors of Schistosoma mansoni thioredoxin glutathione reductase. actives 3% (n = 360,000). purified TGR, DTNB reduction, TNB absorbance 405 nm. Potency, µM (top dose mostly 114 µM), for the others: at the highest dose activity change, negative = inhibition, actives largely listed as inhibitors; further: on the % scale 0 is the no-effect control and ±100 the full control effect; nearly all actives have a fitted effect of over 60% in size
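First, TGR (20 nM dispensed) and NADPH were mixed with compound. Second, a 15 min room-temperature incubation followed. Third, further NADPH and then DTNB were added to start the reaction. Finally, TNB absorbance was monitored kinetically.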
Pf growth 48h – inhibits P. falciparum growth in the first generation, 48 h; P. falciparum luciferase growth in erythrocytes, 48 h; Potency, µM (highest dose often 28.7 µM), for inactives: top-dose activity change, negative = inhibition, most hits filed as inhibitors; actives 5.9% (n = 310,000); AID 504832; further: on the % scale 0 is the no-effect control and ±100 the full control effect
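Growth was read as firefly luciferase luminescence after a 48 h, 37 C, 5% CO2 exposure of compounds to reporter-bearing P. falciparum cultures (0.1% parasitemia, 2% hematocrit final) in Albumax-supplemented RPMI 1640.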
SARS PLpro yeast – blocks SARS-CoV papain-like protease in a yeast assay; S. cerevisiae expressing SARS-CoV PLpro, growth rescue; Potency, µM (highest dose often 32.9 µM), for inactives: at the highest dose activity, positive = growth rescue, actives largely listed as activators; actives 0.19% (n = 330,000); calls by dose curve; further: 0% is about no effect; nearly all actives have a fitted effect of over 55% in size
Starred values were filed as active, the others as inactive; ? = inconclusive; nt = no result shown; [ ] = another dose, or the depositor's remark. Most compounds without a hit are left out; they make up all but 12% or so of the library. Unless noted, the call rests on the fitted dose curve; in most records, active means well fitted curve in the direction sought with a large enough effect; inconclusive means small, poorly fitted or top-dose-only effect, or another doubt; inactive means no such curve, though single readings can be large; an effect the other way counts as inactive or inconclusive. Potency means the concentration at half of the fitted maximal effect.

SMILES	Pf growth 96h	Sm TGR block	Pf growth 48h	SARS PLpro yeast
CCc1cc2ccc(OC)cc2nc1SCC(=O)NNC(=O)c1ccco1	80%	8.9µM*	16%	0%
COc1ccccc1OCc1ccc(C(=O)NCc2ccco2)o1	14%	40µM*	?	2%
Fc1ccccc1CN1CCCN(C(=S)Nc2cccc(Cl)c2)C1	-29%	0%	9.3µM*	1%
COc1cc2c(cc1OC)CN(C(=O)CCCN1C(=O)c3ccccc3C1=O)CC2	-1%	-27%	-6%	-1%
O=C(CC1C(=O)NCCN1Cc1cccc(F)c1)NCCCCCN1CCOCC1 (stereo unspecified)	-25%	30%	50%	2%
CCN1CCN(CCNC(=O)c2ccc3c(c2)N(Cc2ccc(F)cc2)C(=O)c2ccccc2S3=O)CC1 (stereo unspecified)	10%	-2%	10µM*	2%
Cc1cc(/C=C2/NC(=O)NC2=O)c(C)n1-c1ccccn1	9.3µM*	-1%	10%	-17%
Cc1ccc(NC(=O)CCNC(=O)c2ccccc2Cl)cc1S(=O)(=O)N1CCOCC1	?	2%	-5%	5%
CCC(CC)C1=NN2C(=N)/C(=C/c3ccc(OC(=O)c4ccco4)cc3)C(=O)N=C2S1	20%	-20%	9%	-17%
COc1ccc(OC)c(C2CC(=O)Nc3c2c(=O)[nH]c2nc4ccccc4n32)c1 (stereo unspecified)	nt	7%	nt	nt
COC(=O)c1cc(-c2ccc3c(c2)OCO3)nc2ccccc12	0.41µM*	2%	3%	2%
Cc1ccc(Cl)cc1N1CCN(S(=O)(=O)c2c(C)[nH]c(C)c2C(=O)N2CCCCC2)CC1	25%	-1%	?	1%
CCOc1ccc(NC(=O)CCN2CCN(S(=O)(=O)c3cc(Cl)ccc3OC)CC2)cc1	2.6µM*	-1%	?	0%
CCOc1ccc2c(c1)OC(c1ccc(C)cc1)(C(F)(F)F)NC2=O (stereo unspecified)	3.3µM*	12%	1µM*	0%
CN(C)c1ccc(CNC(=O)Cn2c(=O)oc3cc(S(=O)(=O)N4CCCCCC4)ccc32)cc1	nt	-12%	nt	nt
Cc1cccc(OCCOC(=O)Nc2ccccc2)c1	-7%	9%	3%	-10%
CCC(C)n1c(SCC(=O)NC(=O)c2cccn2C)nc2ccccc2c1=O (stereo unspecified)	?	4%	?	4%
COc1ccc(OC(C)c2nc3ccccc3[nH]2)cc1 (stereo unspecified)	nt	0%	nt	nt
CCOC(=O)COn1c(=O)c(-c2ccc(F)cc2)[n+]([O-])c2ccccc21	12%	89µM*	27%	2%
O=C(/C=C/c1ccc(OC2CSC2)cc1)c1ccccc1	?	8%	131%	-8%
Cc1ccc(OCC(=O)Nc2ccc(S(=O)(=O)N3CCOCC3)cc2)c(Br)c1	?	10%	10µM*	0%
C=CCn1c(SCC(=O)NC2CCCC2)nc2scc(-c3ccco3)c2c1=O	5%	11µM*	?	7%
CCCCOc1ccc(/C=c2\sc3ncnn3c2=O)cc1	1.5µM*	0%	12%	-2%
CCOc1ccc(N2C(=O)/C(=C\c3cccs3)C(=O)NC2=S)cc1	12%	8.9µM*	-11%	1%
NC1(C#Cc2ccc3oc(=O)c(-n4cc(-c5ccsc5)nn4)cc3c2)CCCCC1	-2%	56µM*	17%	6%
SMILES	Pf growth 96h	Sm TGR block	Pf growth 48h	SARS PLpro yeast
CCOc1ccc(OCC(=O)Nc2nccs2)cc1	3%	nt	-60%	-4%
Cc1ccc(NC(=O)COc2ccc(Br)cc2CO)cc1S(=O)(=O)N1CCOCC1	nt	nt	nt	0%
COc1cccc(CNC(=O)c2cc(S(=O)(=O)N3CCCCCC3)cn2C)c1	nt	-5%	nt	nt
Nc1nnc(SCC(=O)Nc2cccc3ccccc23)s1	8%	?	29%	-1%
CC1CCC(NC(=O)c2ccc(CS(=O)(=O)c3ccc(Cl)cc3)o2)CC1 (stereo unspecified)	nt	-4%	nt	nt
CCOc1cc(C(=O)Nc2ccncc2)cc(OCC)c1OCC	?	9%	5.2µM*	0%
O=C(O)CN1C(=O)c2ccc(Oc3ccc4c(c3)C(=O)N(CC(=O)O)C4=O)cc2C1=O	50%	-9%	2.1µM*	0%
Cn1c(=O)cc(SCC(=O)N2CCN(c3ccccc3F)CC2)c2ccc(Cl)cc21	nt	1%	nt	nt
CCn1nc(-c2ccccc2)c(-c2ccccc2)c(C(=O)Nc2ccc(S(N)(=O)=O)cc2)c1=O	nt	7%	nt	nt
CCn1c(=S)[nH]c2scc(-c3cccs3)c2c1=O	27%	-7%	-1%	-3%
Cn1c(CNc2nc(-c3ccccc3)cs2)nnc1SCC(=O)OC1CCCCC1	?	-17%	2.3µM*	7%
CCO[C@@H]1OC(C(=O)N2CCN(Cc3ccc4c(c3)OCO4)CC2)=C[C@H](C2CC2)[C@H]1CCCO	3.3µM*	-2%	?	0%
N#Cc1nc(COc2ccc(-c3ccccc3)cc2)oc1NCCCN1CCOCC1	?	-9%	?	-5%
CCOC(=O)C1=CNS(=O)(=O)NC1c1ccc(Br)cc1F (stereo unspecified)	nt	nt	nt	-16%
Cc1ccc(Nc2nc(CSc3nnc(-c4cccnc4)n3-c3ccccc3C)cs2)cc1	?	-10%	-21%	10%
CCOC(=O)c1sc(=S)n(-c2ccc(OC)cc2)c1C	?	14%	13µM*	0%
COc1ccc(CCNC(=O)c2ccc3nc(Cc4ccccc4)oc3c2)cc1OC	nt	9%	nt	nt
COc1ccc2[nH]c(=O)c(CN(Cc3ccco3)Cc3nnnn3Cc3ccccc3)cc2c1	nt	35µM*	?	10%
O=C(NCCCO)/C(=C\c1ccco1)NC(=O)c1ccc(Br)o1	-20%	?	0%	13%
COc1ccc2cc(CN(CCc3ccccc3)Cc3nnnn3CC3CCCO3)c(=O)[nH]c2c1 (stereo unspecified)	124%	-11%	9.3µM*	5%
COc1ccccc1NS(=O)(=O)c1cc(NC(=O)c2sccc2C)ccc1N1CCOCC1	12µM*	0%	?	2%
Cc1ccnc(SCCn2c(N3CCN(c4ccccc4)CC3)nc3c2c(=O)[nH]c(=O)n3C)n1	4.7µM*	7%	nt	2%
Nc1cc[n+](CC(=O)c2ccc3c(c2)OCCO3)cc1	?	10%	4.7µM*	13%
CN(C)CCCNC(=O)C(=O)Nc1ccc2c(c1)N(S(=O)(=O)c1cccs1)CCC2	?	0%	9.3µM*	0%
Cc1ccc(C(=O)c2cn(CC(=O)Nc3ccc(C)cc3Cl)c3nc(C)ccc3c2=O)cc1	nt	-8%	nt	nt
CC1(C)CC2CC(C)(CN2S(=O)(=O)c2ccc(C(=O)Nc3ccc(Cl)c(S(=O)(=O)N4CCOCC4)c3)cc2)C1 (stereo unspecified)	?	5%	9.3µM*	9%
COc1cccc(CNCc2ccccc2Br)c1OC	9.3µM*	?	3%	2%
CCOc1ccc(NC(=O)Cn2c(=O)n(Cc3ccccc3)c(=O)c3c4c(sc32)CN(C(C)=O)CC4)cc1	nt	6%	nt	nt
COc1ccc(-n2nnnc2SCC(=O)Nc2ccccc2N2CCOCC2)cc1	13%	nt	?	-1%
